DAX1 inh-1: inhibitors of human orphan nuclear receptor DAX1 (NR0B1) | inhibition, % at 6.75 µM | hit rate 0.99% among 340,000 | HEK293 Gal4-DAX1 luciferase reporter, luminescence;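 active = inhibition above the mean over all tested compounds plus 3 SD, cut at about 4.2% in these data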;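 also: 0% = DAX1-transfected cells with DMSO and 100% = empty-vector control cells with DMSO; inhibition shows as a rise in luminescence from relieved DAX1 repression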
Target sequence (P51843 207-470 limits assumed): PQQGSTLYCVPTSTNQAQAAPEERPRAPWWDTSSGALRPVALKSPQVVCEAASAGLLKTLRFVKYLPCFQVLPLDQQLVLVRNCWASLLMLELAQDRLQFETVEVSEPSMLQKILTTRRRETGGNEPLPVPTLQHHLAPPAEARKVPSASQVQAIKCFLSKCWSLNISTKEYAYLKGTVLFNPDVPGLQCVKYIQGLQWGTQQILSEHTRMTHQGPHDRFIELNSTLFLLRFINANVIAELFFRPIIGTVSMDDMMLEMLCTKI
hgDAF-12 ag: hgDAF-12 agonism, primary luciferase screen | HEK293 GAL4-hgDAF12 UAS-luciferase reporter, agonist luminescence; normalized to butyrate control | activation, % at 6.8 µM | hit rate 1.8% among 370,000 | AID 687014;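 active = activation above a cutoff set at the mean of all screened compounds plus 3 SD, cut at about 10% in these data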;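 also: 0% = DMSO wells and 100% = sodium butyrate wells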
hcDAF-12 act: activates DAF-12 receptor from parasite H. contortus. HEK293 hcDAF-12 lit1-tk-luc reporter, luminescence; 0% DMSO, 100% Δ7-dafachronic acid. AID 652067. hit rate 1.4% among 370,000. activation, % at 6.8 µM;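 active = activation above the mean of all tested compounds plus 3 SD, cut at about 5.5% in these data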;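 also: 100% = response to 3 µM Δ7-dafachronic acid high control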
ssDAF-12 act: activators of S. stercoralis DAF-12 nuclear receptor; HEK293 ssDAF-12/GRIP1 lit1-tk-luc reporter, luminescence; % of 3 µM dafachronic acid response; activation, % at 6.8 µM; hit rate 1% among 370,000; AID 652126;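 active = activation above the mean over all tested compounds plus 3 SD, cut at about 0.9% in these data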;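 also: 0% = DMSO-only wells and 100% = 3 µM delta7-dafachronic acid wells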
DAX1 inh-2: inhibitors of DAX1 repression of SF-1 activated StAR promoter | AID 652010 | hit rate 1.1% among 370,000 | HEK293T StAR-luciferase reporter, SF-1/DAX-1 repression relief | inhibition, % at 6.8 µM;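 active = inhibition above the mean over all tested compounds plus 3 SD, cut at about 3.6% in these data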;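 also: 0% = DAX-1 cells with DMSO and 100% = cells lacking DAX-1 with DMSO; higher inhibition means more luminescence from relief of DAX-1 repression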
The depositor's hits bear a star; / = not tested or not shown. Compounds with a hit are over-represented: about 4.1% of the library has one in this group of screens.

SMILES | DAX1 inh-1 | hgDAF-12 ag | hcDAF-12 act | ssDAF-12 act | DAX1 inh-2
COc1ccc(OC)c2sc(N3CCCCC3)nc12 | 1 | 11* | 0 | -1 | -1
COC(=O)c1cc2c(c3c4cc(C)ccc4n(S(=O)(=O)c4cccc(C)c4)c13)C(=O)N(Cc1ccc(N(C)C)cc1)C2 | / | 4 | 0 | -1 | -1
C[C@H](NC(=O)c1ccco1)C(=O)Nc1nnc(SCc2ccccc2)s1 | 0 | 1 | 1 | -1 | 3.7*
O=C(CCc1nnc(C2CCCCC2)o1)NCc1ccc(F)c(F)c1 | 5.6* | -1 | 0 | -1 | 0
Cc1ccc(OCC(=O)N/N=C2/SCC(=O)N2Cc2ccco2)cc1 | 6.9* | 0 | -2 | -1 | 1
C(=N\Nc1nc2ccccc2s1)/c1ccccn1 | / | -14 | -5 | -3 | -3
CCSc1nnc(NC(=O)/C=C/c2ccco2)s1 | 3 | 9 | 6.0* | -2 | 0
COC(=O)c1c[nH]n2c(=O)cc(C)nc12 | 1 | -1 | -2 | -2 | -1
COC(=O)c1ccc(N=NNc2ccccc2)cc1 | 3 | 11* | 4 | 0 | 4.1*
COC(=O)Cc1nnn2c1CC(OC)c1ccccc1-2 (configuration not stated) | / | 3 | 4 | 0 | 0
COc1ccc(-c2nc3ncccn3c2Br)cc1 | 10.0* | 11* | 3 | 0 | 2
CCOc1ccccc1C(O)C1=CC(=O)c2ccccc2C1=O (configuration not stated) | -1 | -2 | 6.2* | -1 | 1
COc1ccc2nc3cc(Cl)ccc3c(Nc3ccc(O)c(CN4CCN(C)CC4)c3)c2c1 | 4.3* | 5 | 1 | -1 | 2
CCN(CC)c1ccc(/C=N/NC(=O)c2ccoc2C)c(O)c1 | 2 | 12* | 4 | 0 | -2
O=C(COc1ccc2c(c1)CCC2)NCc1ccccc1 | -1 | -1 | -2 | -2 | -1
COc1cc(C(=O)Oc2cc(C)[nH]c(=O)c2[N+](=O)[O-])cc(OC)c1OC | 0 | 1 | -1 | -1 | 0
CCOc1ccc(Oc2c(Cl)cnn(Cc3cccc4ccccc34)c2=O)cc1 | / | 0 | -1 | -1 | 1
O=C(NNC1=C(C(=O)C(F)(F)F)CCC1)c1ccccc1O | 4 | 6 | 5.6* | 1.0* | 1
COc1ccc(O)c(-c2cc(-c3cccs3)[nH]n2)c1 | 2 | 10 | 5.8* | 1.1* | 0
C/C(=N\Nc1ccc(S(N)(=O)=O)cc1[N+](=O)[O-])c1ccccc1O | 1 | -2 | 0 | -1 | -1
COC(=O)C1=C(C)NC(C)=C(C(=O)OC)C(N2C(=O)CCC2=O)C1 (configuration not stated) | / | 2 | 1 | -1 | -1
N#C/C(=C\c1ccc2c(c1)OCO2)C(N)=S | / | -2 | 0 | 0 | 0
Cc1cc(NC(=O)c2cc(-c3ccc(C)s3)nc3ccccc23)no1 | 1 | 3 | 1 | 1.7* | -1
COC(=O)C1=C(C)N(Cc2cccc(C(F)(F)F)c2)C(=NCc2ccccc2C(F)(F)F)NC1c1ccc(Cl)cc1 (configuration not stated) | / | 2 | -2 | -1 | -1
COc1cccc(CC(=O)Nc2ccc3c(c2)c(=O)n(C)n3-c2ccc(C(C)(C)C)cc2)c1 | / | 0 | -1 | 4.1* | 0
SMILES | DAX1 inh-1 | hgDAF-12 ag | hcDAF-12 act | ssDAF-12 act | DAX1 inh-2
Cc1ccnc(NC(=O)c2cc(-c3ccc(Cl)s3)nc3ccccc23)c1 | 4.7* | 2 | 0 | 0 | 1
COC(=O)c1ccc(C(=O)Nc2ccc3nc(-c4ccncc4)[nH]c3c2)cc1 | 0 | -3 | -1 | -1 | -1
O=C(NCc1ccccc1F)C1CCC(CNS(=O)(=O)c2cccc3cccnc23)CC1 (configuration not stated) | / | -1 | 0 | -1 | -1
COc1cc(/C=N/N=C(\N)c2nonc2N)ccc1O | 2 | 8 | 0 | -1 | 2
O=C(Nc1ccccc1Br)C(=O)N1CCCC1 | 1 | 6 | 1 | 0 | 1
COC(=O)[C@]12C[C@H](CC(=O)N3CCCCC3)C(=O)N(Cc3ccc(Cl)cc3Cl)C1=C[C@H](C(C)C)O[C@@H]2C1CC1 | / | -1 | -2 | 0 | -1
O=C(N/N=C/c1cccs1)c1n[nH]c2c1CCCC2 | -6 | 9 | 5.9* | 0 | 0
CCN1CCCC1CNC(=O)c1[nH]c2ccc(OC)cc2c1C (configuration not stated) | 3 | 2 | -1 | -1 | 0
CC(=O)N1CCN(c2ccc(N3CCN(Cc4ccccc4)[C@H](C)C3)c(C)c2)[C@H](C)C1 | / | 3 | -2 | -1 | -1
CCCSc1nnc(NC(=O)c2ccco2)s1 | 6.1* | 5 | 2 | -1 | 3
O=C(OC12CCCN(C1)/C(=C/c1cccc(Cl)c1)C2)c1ccc(F)cc1 (configuration not stated) | / | -2 | -2 | -1 | 1
O=C(OCC#CCSc1nnc(-c2cccc3ccccc23)o1)c1csc2ccccc12 | / | -2 | -2 | -2 | /
COc1c(C(=O)Nc2nccs2)ccc2ccccc12 | 3 | 9 | 5 | -1 | 1
Cc1ccc(NC(=S)NC(=O)c2ccc(-c3ccc(Cl)cc3)o2)c(O)c1 | 1 | 2 | 3 | 2.5* | 0
CCCCNC(=S)N/N=C1\C(=O)c2cccc3cccc1c23 | 0 | 0 | 0 | -1 | 1
Cc1cc2c(NC(=O)Nc3ccccc3)cccc2nn1 | 5.4* | -1 | -2 | -1 | 0
c1cncc(CSc2ccc(-c3ccc4c(c3)OCO4)nn2)c1 | 0 | 5 | 5.6* | -1 | 2
COc1ccccc1C(=O)NNC1=C(C(=O)C(F)(F)F)CCC1 | 2 | 8 | 4 | 0.9* | 2
CCCN1CCC(NC(=S)Nc2ccc([N+](=O)[O-])cc2)CC1 | 3 | 0 | 4 | -1 | 1
Cc1cc(-c2nnc(CCC(=O)NCc3ccc(F)c(F)c3)o2)no1 | 4.3* | 3 | 0 | 1.9* | 0
CCCCCn1nc(C)c(/C=N/NC(=O)c2ccoc2C)c1C | 2 | 13* | 2 | -1 | 3.6*
CCc1ccc(N2C(=O)CC(Cn3nc(C)cc3C)C2=O)cc1 (configuration not stated) | 5.1* | 0 | 0 | -1 | 0
O=C(CSc1nnc(-c2ccccn2)n1-c1ccc(Cl)cc1)Nc1ccc(S(=O)(=O)Nc2nccs2)cc1 | / | 6 | 0 | -2 | 0
CCOc1ccc(CCN2C(=S)N([C@@H](CC(C)C)CN3CCCC3CN3C(=S)NC[C@@H]3CC(C)C)C[C@@H]2CC(C)C)cc1 (some centres not stated) | 1 | 0 | 0 | -1 | 4.4*
O=C(Nc1nnc(CC(c2ccccc2)c2ccccc2)s1)c1ccco1 | 4.5* | -2 | -1 | -1 | -1
O=C(Nc1ccccc1NC(=O)c1csnn1)c1csnn1 | 1 | 1 | 1 | -1 | 0
CC(C)CC[n+]1ccn(-c2nc3ccccc3nc2[N-]S(=O)(=O)c2ccc(Cl)cc2)c1 | 5.3* | 0 | -1 | -2 | 1

Screening results as filed in PubChem BioAssay.
